From PubChem BioAssay (NCI) come the findings set out here.

SMILES strings stand for the structures. About 83,000 compounds went through this panel and 20% of them were active in at least one assay; those are over-represented in the sample as a whole.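 Percent growth is the endpoint: 0 to 100 indicates growth inhibition (40 means 60% inhibition), 0 means no net growth, and negative values indicate cell death.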 Unmarked numbers belong to inactive results. The source made the active and inactive calls.

In the experiment the test system is LOX IMVI melanoma. In words: NCI-60 one-dose screen, 48 h (100 = growth as untreated, 0 = no growth, -100 = all killed). Conditions: 10 µM unless noted. The procedure:
Growth inhibition of the LOX IMVI human tumor cell line is measured as a screen for anti-cancer activity. Cells are grown in 96 well plates and exposed to the test compound for 48 hours. Compounds are tested at a single concentration, which is 10^-5 M for most compounds. The reported endpoint is percent growth (GI% or GIPRCNT), where numbers from 0 - 100% represent growth inhibition, and numbers from -100% - 0 represent cell death. For example, a value of 40 represents 60% growth inhibition. A value of 0 means no net growth occurred over the course of the experiment. A value of -40 indicates 40% of cells at the beginning of the experiment died by the end of the experiment. A value of -100 means all cells are dead at the end of the experiment.
NCI-60 Human Tumor Cell Lines Screen was performed using the standard one-dose NCI protocol, which is described in more detail at https://dtp.cancer.gov/discovery_development/nci-60/default.htm.
Compounds with GIPRCNT values below 10 were considered active. Activity score was based on GIPRCNT using the following formula: […]
Score is 0 for GIPRCNT values of 100 or above, 50 for GIPRCNT values of 0, and 100 for GIPRCNT values of -100.
With `O=c1oc2ccc([N+](=O)[O-])cc2cc1Br`, the growth is 97.2%.
Under `N#Cc1cnc(NCCc2ccncc2)nc1-n1cnc2ccccc21` stands 41.2%; under `COCCNC(=O)c1ccc(-c2nc3ccc4[nH]ncc4c3c3c2CCCC3)cc1`, 29.1%; under `CO/N=C(/C)c1ccc(NC(=O)CSc2nnc(-c3ccncc3)n2-c2ccccc2)cc1`, 65.5%.
In the case of `COc1ccc(-c2nc3c(c(-c4ccccc4)nn3-c3ccccc3)c(-c3ccc(N4CCN(C)CC4)cc3)c2C#N)cc1`, the growth was 69.2%.
With `CC1(C)CCC(S(=O)(=O)c2ccc3c(c2)/C(=N\O)c2cc(S(=O)(=O)N4CCC(O)(c5cccc(C(F)(F)F)c5)CC4)ccc2-3)CC1`, the growth was -86.1% (active).
As for `Clc1ccc2c(c1)N(c1ncnc3ccc(-c4cnc5[nH]ncc5c4)cc13)CC2`, the growth is 18.4%.
Under `CCN(CC)C(=S)SC(SC(=S)N(CC)CC)C(=O)c1nnn(-c2ccc([N+](=O)[O-])cc2)c1C` stands 89%.
Under `Cc1ccc(-c2cc(-c3ccc(Cl)cc3)nc(NC(=O)c3cccnc3)n2)cc1` stands 95.7%; under `O=C(Nc1ccc(NC(=O)c2cc(=O)[nH]c3ccccc23)cc1)Nc1cccc(C(F)(F)F)c1`, 21%.
Regarding `c1cc2[nH]ncc2cc1-c1nc2ccc3[nH]ncc3c2c2c1CCCC2`, the growth was 16.2%.
Consider `Cc1cccc(N2CCN(CC(O)COc3ccc(Cl)cc3)CC2)c1` (stereo not given), for which the growth is 97.6%.
Take `CN1CCN(c2ccc(NC(=O)c3cncnc3Nc3ccc(OCc4ccccn4)c(Cl)c3)cc2)CC1`: the growth was -22.1% (active).
As for `C=CCn1c(SCC(=O)Nc2ccc(C(=O)/C=C/c3ccc(Cl)cc3)cc2)nnc1-c1cc(-c2ccc(S(N)(=O)=O)cc2)nc2ccccc12`, the growth was 92.3%.
`COc1ccc(NC(=O)c2sc3nc(C)c(C(=O)/C=C/c4cccc(OC)c4)cc3c2N)cc1`: the growth was -73.1% (active).
`COc1cc(OC)c2sc(-c3ccc(-n4cncc4-c4ccc(OC)c(OC)c4)cc3)nc2c1`: the growth is 59.1%.
As to `Cc1cc2c(O)c(-c3cc(Cl)ccc3Cl)c3sc(=O)oc3c2cc1C`, the growth is 78.4%.
For the compound `CCCCCCC1(C)NCCO1` (stereo not given), the growth is 103%.
For `CC(C)OC(=O)c1ccc2[nH]c(O)c(C(=Nc3ccc(N(C)C(=O)CN4CCN(C)CC4)cc3)c3ccccc3)c2c1`, the growth was -96.7% (active).
For the compound `N#Cc1nc(-c2ccccc2)oc1S(=O)(=O)N1CCOCC1`, the growth was 68.2%.
`O=C(c1cc2ccccc2o1)c1nn(-c2ccccc2)/c(=N/N=Cc2cn(-c3ccccc3)nc2-c2cc3ccccc3oc2=O)s1`: the growth was 95.6%.
Consider `Cc1ccc(-n2c(=S)[nH]c3sc4c(c3c2=O)CCC(=O)C4)cc1`, for which the growth is 36.3%.
Turning to `COc1ccccc1NC(=O)Cn1cc(CN2CCN(c3ccnc4cc(Cl)ccc34)CC2)nn1`, the growth was 95.1%.
Consider `COc1cnc2c(c1)C(=O)c1c-2n(CCCNCCO)c(=O)c2ccncc12`, for which the growth was -40.5% (active).
As to `O=[N+]([O-])c1ccc(N/N=C(/C(=N/Nc2ccc([N+](=O)[O-])cc2)c2ccccc2)c2ccccc2)cc1`, the growth is 61%.
In the case of `Cc1ccc(-c2nn(-c3ccccc3)cc2C=C2C(=O)ON=C2C(C)C)cc1`, the growth is 2% (active).
Take `Cc1nc2c(=O)[nH]c(SCC(=O)Nc3cccc(F)c3)nc2[nH]c1=O`: the growth was 101%.
Turning to `Cc1ccc(-c2nc3nc(-c4ccc(F)cc4)nc(N4CCNCC4)c3o2)cc1`, the growth is -92% (active).
`O=C(Nc1nc2ccc(F)cc2s1)c1cccnc1Nc1ccc(Cl)cc1`: the growth is 48.3%.
In the case of `O=C(COc1ccc(-c2nc3ccccc3[nH]2)cc1)N=Nc1c(O)[nH]c2ccc(Cl)cc12`, the growth was 60.7%.
For `CC(=O)N(N=Nc1ccccc1)c1cccc2ccccc12`, the growth is 76.5%.
Regarding `COc1cccc(CNc2ncnc3c2ncn3C2OC(CO)C(O)C2O)c1O` (stereo not given), the growth is -0.915% (active).
On to `COC(=O)c1cc(-c2ccc(S(C)(=O)=O)cc2)[nH]c1N/N=C/c1c(Cl)cccc1Cl`, for which the growth is 43.6%.
As for `O=C1Nc2ccccc2/C1=C\c1nc(-c2ccccc2)n2ccccc12`, the growth is 84.6%.
Regarding `O=C(NCc1ccccc1)Nc1ccccc1CNc1nc(Nc2ccc(OCCN3CCCC3)cc2)ncc1Cl`, the growth is 88.8%.
Regarding `N#CC1C=CN(CC(N)=O)c2ccc3cccnc3c21` (stereo not given), the growth is 97.5%.
With `CN(Cc1ccc(C(F)(F)F)cc1)CC(O)C(=O)Nc1ccc(Cl)cc1` (stereo not given), the growth was -85.4% (active).
As for `O=C1C(Cl)=C(Oc2ccccc2)C(=O)c2ccccc21`, the growth was 85%.
`CC/C(=C(/c1ccc(Cl)cc1)c1ccc(OCCN2CCCC2)cc1)c1ccc(OC)cc1`: the growth was 68.7%.
Under `COc1ccc2nc(NC(=O)CSc3nnc4n3S(=O)(=O)c3ccccc3N4C)sc2c1` stands 92%.
